Measurements reported in PubChem BioAssay AID1159580 (chemical genetic matrix, 2015).
Hit rate of the full screen: of about 5,500 compounds, about 2,000 (36%) were called active. Roughly 18% stayed inconclusive and do not appear here. Rule as the data show it: active = normalized growth mostly below about 0.91 (no sharp cut-off); inconclusive = no clear call, values can overlap the other calls; inactive = mostly above about 0.92. This is one part of the list.

Test: chemical genetic growth profiling, strain panel (AID 1159580);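 also: tested at 20 µM; growth read once vehicle control cultures reached saturation at 30 °C; 1 = growth at the plate median or of vehicle wells; lower values mean less growth of the strain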
Details: growth OD

Measured: normalized growth

CC(C)(C)NCC(O)c1cc(Cl)c(N)c(Cl)c1 (centres undefined)
inactive: S. cerevisiae deletion strains, locus YJR043C, strain POL32, stronger effect = lower value 1.01 | S. cerevisiae deletion strains, locus YJR075W, strain HOC1, stronger effect = lower value 1.01 | S. cerevisiae deletion strains, locus YKL009W, strain mrt4, stronger effect = lower value 1 | S. cerevisiae deletion strains, locus YKL068W, stronger effect = lower value 1 | S. cerevisiae deletion strains, locus YKL085W, strain MDH1 (second series), stronger effect = lower value 1.01 | S. cerevisiae deletion strains, locus YKL085W, strain MDH1, stronger effect = lower value 1.01 | S. cerevisiae deletion strains, locus YKL160W, strain elf1, stronger effect = lower value 0.998 | S. cerevisiae deletion strains, locus YKL190W, strain CNB1, stronger effect = lower value 1 | S. cerevisiae deletion strains, locus YKR001C, strain vps1, stronger effect = lower value 1.01 | S. cerevisiae deletion strains, locus YKR026C, strain gcn3, stronger effect = lower value 0.999 | S. cerevisiae deletion strains, locus YKR091W, strain srl3, stronger effect = lower value 1 | S. cerevisiae deletion strains, locus YLL001W, strain dnm1, stronger effect = lower value 0.983 | S. cerevisiae deletion strains, locus YLL026W, stronger effect = lower value 0.992 | S. cerevisiae deletion strains, locus YLL041C, strain sdh2, stronger effect = lower value 1 | S. cerevisiae deletion strains, locus YLR027C, strain aat2, stronger effect = lower value 0.999 | S. cerevisiae deletion strains, locus YLR039C, strain RIC1, stronger effect = lower value 1.02 | S. cerevisiae deletion strains, locus YLR058C, strain SHM2, stronger effect = lower value 1.02 | S. cerevisiae deletion strains, locus YLR102C, strain apc9, stronger effect = lower value 0.992 | S. cerevisiae deletion strains, locus YLR221C, strain rsa3, stronger effect = lower value 1 | S. cerevisiae deletion strains, locus YLR258W, strain gsy2, stronger effect = lower value 0.993 | S. cerevisiae deletion strains, locus YLR262C, strain YPT6 (second series), stronger effect = lower value 0.999 | S. cerevisiae deletion strains, locus YLR262C, strain YPT6, stronger effect = lower value 1.05 | S. cerevisiae deletion strains, locus YLR268W, strain sec22, stronger effect = lower value 0.977 | S. cerevisiae deletion strains, locus YLR320W, strain mms22, stronger effect = lower value 0.996 | S. cerevisiae deletion strains, locus YLR330W, strain CHS5, stronger effect = lower value 1.01 | S. cerevisiae deletion strains, locus YLR342W, strain FKS1 (second series), stronger effect = lower value 1.02 | S. cerevisiae deletion strains, locus YLR342W, strain FKS1, stronger effect = lower value 1 | S. cerevisiae deletion strains, locus YLR357W, strain rsc2, stronger effect = lower value 1 | S. cerevisiae deletion strains, locus YLR370C, strain arc18, stronger effect = lower value 1 | S. cerevisiae deletion strains, locus YLR371W, strain rom2, stronger effect = lower value 0.991 | S. cerevisiae deletion strains, locus YLR384C, strain iki3, stronger effect = lower value 1 | S. cerevisiae deletion strains, locus YLR418C, strain cdc73, stronger effect = lower value 0.976 | S. cerevisiae deletion strains, locus YML016C, strain PPZ1, stronger effect = lower value 1.01 | S. cerevisiae deletion strains, locus YML032C, strain rad52, stronger effect = lower value 0.992 | S. cerevisiae deletion strains, locus YML120C, strain ndi1, stronger effect = lower value 1.01 | S. cerevisiae deletion strains, locus YML124C, strain tub3, stronger effect = lower value 0.999 | S. cerevisiae deletion strains, locus YMR058W, strain fet3, stronger effect = lower value 0.998 | S. cerevisiae deletion strains, locus YMR078C, strain ctf18, stronger effect = lower value 1 | S. cerevisiae deletion strains, locus YMR125W, strain sto1, stronger effect = lower value 0.99 | S. cerevisiae deletion strains, locus YMR129W, stronger effect = lower value 1.01 | S. cerevisiae deletion strains, locus YMR205C, strain PFK2, stronger effect = lower value 0.982 | S. cerevisiae deletion strains, locus YMR223W, strain ubp8, stronger effect = lower value 1 | S. cerevisiae deletion strains, locus YMR231W, strain pep5, stronger effect = lower value 1 | S. cerevisiae deletion strains, locus YMR263W, strain SAP30, stronger effect = lower value 1.01 | S. cerevisiae deletion strains, locus YMR307W, strain GAS1, stronger effect = lower value 0.995 | S. cerevisiae deletion strains, locus YNL067W, strain RPL9B, stronger effect = lower value 1.01 | S. cerevisiae deletion strains, locus YNL071W, strain lat1, stronger effect = lower value 1 | S. cerevisiae deletion strains, locus YNL128W, strain TEP1, stronger effect = lower value 1.02 | S. cerevisiae deletion strains, locus YNL153C, strain GIM3, stronger effect = lower value 1 | S. cerevisiae deletion strains, locus YNL209W, strain ssb2, stronger effect = lower value 1.01 | S. cerevisiae deletion strains, locus YNL233W, strain BNI4, stronger effect = lower value 1.01 | S. cerevisiae deletion strains, locus YNL248C, strain rpa49, stronger effect = lower value 1 | S. cerevisiae deletion strains, locus YNL250W, strain rad50, stronger effect = lower value 0.989 | S. cerevisiae deletion strains, locus YNL271C, strain bni1, stronger effect = lower value 0.99 | S. cerevisiae deletion strains, locus YNL298W, strain CLA4, stronger effect = lower value 0.992 | S. cerevisiae deletion strains, locus YNL307C, strain MCK1, stronger effect = lower value 0.996 | S. cerevisiae deletion strains, locus YNL322C, strain KRE1 (second series), stronger effect = lower value 0.997 | S. cerevisiae deletion strains, locus YNL322C, strain KRE1, stronger effect = lower value 1.01 | S. cerevisiae deletion strains, locus YNR049C, strain mso1, stronger effect = lower value 0.997 | S. cerevisiae deletion strains, locus YNR052C, strain pop2, stronger effect = lower value 1 | S. cerevisiae deletion strains, locus YOL006C, strain TOP1, stronger effect = lower value 1.05 | S. cerevisiae deletion strains, locus YOL012C, strain htz1 1.23 | S. cerevisiae deletion strains, locus YOL147C, strain pex11, stronger effect = lower value 1 | S. cerevisiae deletion strains, locus YOR001W, strain rrp6, stronger effect = lower value 0.99 | S. cerevisiae deletion strains, locus YOR061W, strain CKA2, stronger effect = lower value 1.01 | S. cerevisiae deletion strains, locus YOR069W, strain VPS5, stronger effect = lower value 1.01 | S. cerevisiae deletion strains, locus YOR070C, strain gyp1, stronger effect = lower value 0.994 | S. cerevisiae deletion strains, locus YOR080W, strain dia2, stronger effect = lower value 0.998 | S. cerevisiae deletion strains, locus YOR083W, strain WHI5, stronger effect = lower value 1 | S. cerevisiae deletion strains, locus YOR106W, strain vam3, stronger effect = lower value 0.996 | S. cerevisiae deletion strains, locus YOR136W, strain idh2, stronger effect = lower value 0.991 | S. cerevisiae deletion strains, locus YOR144C, strain elg1, stronger effect = lower value 0.999 | S. cerevisiae deletion strains, locus YOR184W, strain ser1, stronger effect = lower value 1 | S. cerevisiae deletion strains, locus YOR265W, strain rbl2, stronger effect = lower value 1 | S. cerevisiae deletion strains, locus YOR270C, strain vph1, stronger effect = lower value 0.958 | S. cerevisiae deletion strains, locus YOR290C, strain snf2, stronger effect = lower value 0.971 | S. cerevisiae deletion strains, locus YOR316C, strain cot1, stronger effect = lower value 1 | S. cerevisiae deletion strains, locus YPL051W, strain arl3, stronger effect = lower value 0.995 | S. cerevisiae deletion strains, locus YPL055C, strain LGE1, stronger effect = lower value 0.993 | S. cerevisiae deletion strains, locus YPL078C, strain atp4, stronger effect = lower value 0.991 | S. cerevisiae deletion strains, locus YPL106C, strain sse1, stronger effect = lower value 0.985 | S. cerevisiae deletion strains, locus YPL240C, strain hsp82, stronger effect = lower value 1.01 | S. cerevisiae deletion strains, locus YPL241C, strain CIN2, stronger effect = lower value 1 | S. cerevisiae deletion strains, locus YPR119W, strain clb2, stronger effect = lower value 0.999 | S. cerevisiae deletion strains, locus YPR141C, strain kar3, stronger effect = lower value 0.996 | S. cerevisiae deletion strains, locus YPR163C, strain tif3, stronger effect = lower value 0.999 | S. cerevisiae deletion strains, locus YPR167C, strain met16, stronger effect = lower value 0.994 | S. cerevisiae deletion strains, strain wtn01, stronger effect = lower value 0.971 | S. cerevisiae strains, strain wild type, stronger effect = lower value 1
